Screening data from PubChem.
The list is not random: actives were taken first. Their share in the collection is about 27%.
CYP2C9 inh = inhibitors of human CYP2C9. inhibition, % at 5 µM. CYP2C9 Supersomes, luciferin-H conversion, luminescence. AID 777. hit rate 20% among 96,000;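 active = blocking of liver enzyme CYP2C9 beyond about 50% at 5 µM, limit read from the data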
Target sequence (P11712 whole entry, looked up): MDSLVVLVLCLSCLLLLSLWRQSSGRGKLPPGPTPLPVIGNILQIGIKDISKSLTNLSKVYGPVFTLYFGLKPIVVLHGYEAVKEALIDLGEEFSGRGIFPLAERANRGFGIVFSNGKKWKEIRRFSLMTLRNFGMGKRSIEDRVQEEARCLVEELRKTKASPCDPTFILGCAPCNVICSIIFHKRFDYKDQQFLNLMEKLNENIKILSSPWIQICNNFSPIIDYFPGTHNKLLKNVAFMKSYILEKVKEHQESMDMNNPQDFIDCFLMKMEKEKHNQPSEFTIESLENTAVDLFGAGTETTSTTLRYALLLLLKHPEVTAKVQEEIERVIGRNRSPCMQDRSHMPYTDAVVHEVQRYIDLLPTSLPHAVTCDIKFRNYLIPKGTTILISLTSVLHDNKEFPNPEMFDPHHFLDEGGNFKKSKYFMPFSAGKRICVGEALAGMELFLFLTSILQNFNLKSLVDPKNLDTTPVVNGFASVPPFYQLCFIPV
CYP2C19 inh = inhibitors of human CYP2C19; P33261; CYP2C19 Supersomes, luciferin-H EGE luminescence, 30 min; inhibition, % at 5 µM; hit rate 21% among 96,000; AID 778;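 active = CYP2C19 inhibition above a set limit at 5 µM in the primary screen, cut at about 50% in these data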;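 note: plate controls were negative control wells for no effect and 2.5 mM tranylcypromine positive control for full effect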
CYP2C9 activ = CYP2C9 (human) activation. P11712. recombinant CYP2C9, luciferin-H conversion, luminescence; active compounds read high; factor 1 = untreated enzyme, 0 = blocked. activation factor at 5 µM. hit rate 1.4% among 96,000. AID 1024;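 active = activation factor of 2 or more for CYP2C9 at a 5 µM dose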;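 note: 0 = sulfaphenazole-blocked wells and 1 = vehicle-only wells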
CYP2C19 act = cytochrome P450 2C19 (human) activation | P33261 | recombinant CYP2C19, luciferin-H EGE luminescence; active compounds read high; 0 = fully inhibited enzyme, 1 = untreated enzyme | activation factor at 5 µM | 96,000 tested, under 10 active | AID 1025;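 active = activation factor of at least 2 at 5 µM in the primary screen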;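 note: 0 = wells with 2.5 mM tranylcypromine and 1 = vehicle-only wells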
Cav32 inh = inhibitors of human Cav3.2 T-type calcium channel. O95180. Cav3.2-expressing cells, Fluo-4 calcium fluorescence FDSS; active compounds read low. B-score at 10 µM. hit rate 4% among 100,000. AID 449739;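 active = single-dose well whose peak fluorescence ratio is a statistical outlier from its plate by either plate-standardised score or position-corrected B-score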
* = called active by the depositor; i = inactive; nt = not tested or not shown.

SMILES	CYP2C9 inh	CYP2C19 inh	CYP2C9 activ	CYP2C19 act	Cav32 inh
Cc1ccc(SC(C)c2nc(-c3ccncc3)no2)cc1 (centres undefined)	96*	100*	0	0	-0.98
Cc1ccccc1CSc1nnc(-c2cccs2)n1Cc1ccco1	39	62*	0.6	0.4	-6.5*
O=C1CC(Nc2ccc(N3CCOCC3)cc2)C(=O)N1c1ccccc1 (centres undefined)	-7	22	1.1	0.8	-0.4
Cc1ccc(-n2c(SCc3ccc(C#N)cc3)nnc2-c2ccccn2)cc1	51*	50*	0.5	0.5	0.85
COc1cc(Br)cc2cc(C(=O)N3CCCCC3C)c(=O)oc12 (centres undefined)	8	8	0.9	0.9	0.19
Cc1ccc(C(=O)Nc2cccc(C(=O)O)c2)cc1S(=O)(=O)N1CCCCC1	57*	47	0.4	0.5	0.51
S=C1NC[C@H](Cc2ccccc2)N1CCc1cccc2ccccc12	nt	nt	nt	nt	-1.1
Cc1ccc(Cn2c(-n3nc(C)cc3C)nc3c2c(=O)[nH]c(=O)n3C)cc1	10	15	0.9	0.8	-0.22
CCN1/C(=C/c2ccc3ccccc3[n+]2CC)C=Cc2ccccc21	27	24	0.7	0.8	-5.4*
Cc1ccccc1Nc1nnc(SCc2cc([N+](=O)[O-])cc3c2OCOC3)s1	62*	100*	0.4	0	-2.5
COc1ccc(S(=O)(=O)Cc2ccc(C(=O)NCCCN3CCc4ccccc4C3)o2)cc1	88*	16	0.1	0.8	1.1
O=[N+]([O-])c1cc(C(F)(F)F)ccc1N1CCN(S(=O)(=O)c2ccc3ccccc3c2)CC1	-14	58*	1.1	0.4	-0.7
Cc1ccc(CN2CCN(CC(=O)NCc3ccc(Cl)cc3)C2=O)cc1	35	36	0.7	0.6	-4*
CCN1C(=O)NC2C1N(S(C)(=O)=O)CCN2S(C)(=O)=O (centres undefined)	-7	-4	1.1	1	0.68
O=C(NC1CCCC1)C1CCC(=O)N1CCc1ccccc1 (centres undefined)	54*	37	0.5	0.6	0.23
CCNC(=O)CN(c1ccc(CC)cc1)S(C)(=O)=O	-9	49	1.1	0.5	0.38
O=C1OCCC1Sc1nnnn1-c1ccccc1 (centres undefined)	-5	88*	1	0.1	1.2
CCN(CC)S(=O)(=O)c1cccc(C(=O)Nc2nc3cc4c(cc3s2)OCCO4)c1	67*	38	0.3	0.6	-0.22
Cc1cc(C)n(-c2nc3c(c(=O)[nH]c(=O)n3C)n2CC(C)C)n1	-34	3	1.3	1	0.25
CCN(CC)S(=O)(=O)c1cc(F)ccc1OC	nt	nt	nt	nt	0.87
N#CCn1c(C2CCCCC2)nc2ccccc2c1=O	65*	70*	0.3	0.3	-0.2
O=C1c2ccccc2C(=O)N1CCSc1n[nH]c(=S)s1	82*	6	0.2	0.9	nt
Cc1ccc(S(=O)(=O)C/N=C(/NC(=S)N(c2ccccc2)c2ccccc2)c2ccccc2)cc1	69*	28	0.3	0.7	-2.8
Cc1ccc(-c2nnc(SCC(=O)Nc3sc(C)c(C)c3C#N)n2C)cc1	nt	nt	nt	nt	0.48
O=C(Nc1ccc2c(c1)OC1(CCCC1)O2)C1CC1	64*	88*	0.4	0.1	-1.5
SMILES	CYP2C9 inh	CYP2C19 inh	CYP2C9 activ	CYP2C19 act	Cav32 inh
CC(C)CNS(=O)(=O)c1ccc(CCC(=O)O)cc1	-22	-15	1.2	1.2	-0.3
Cc1nnc2ccc(N3CCN(c4ccccn4)CC3)nn12	-19	-22	1.2	1.2	0.78
Cc1cccc(C)c1NC(=O)C(NC(=O)c1ccccn1)c1ccc([N+](=O)[O-])cc1 (centres undefined)	-13	2	1.1	1	-2.8
CC(=O)N(CCO)Cc1cc2cc(C)cc(C)c2[nH]c1=O	8	1	0.9	1	0.3
CCn1c(=O)cc(OCC(=O)Nc2ccccc2C#N)c2ccccc21	41	30	0.6	0.7	-0.36
Cc1cc(S(=O)(=O)Nc2ccccc2C(=O)O)ccc1Cl	74*	37	0.3	0.6	-2.1
CCOC(=O)C(NC(=O)c1ccc(Cl)cc1Cl)(Nc1ccc(C)cc1)C(F)(F)F (centres undefined)	15	91*	0.9	0.1	nt
COC(=O)C1=C(C)OC(N)=C(C#N)C1c1ccco1 (centres undefined)	nt	nt	nt	nt	-0.22
COc1cc(COc2ccc3c(C)c(Cc4ccccc4)c(=O)oc3c2)cc(OC)c1OC	57*	36	0.4	0.6	nt
COc1ccc(/C=N/NC(=O)c2nc(Cl)c(Cl)c(N)c2Cl)cc1COc1ccccc1F	87*	62*	0.1	0.4	-1.5
Cc1ccc2c(c1)NC(=O)C(CC(=O)N(C)Cc1ccccc1)O2 (centres undefined)	-8	38	1.1	0.6	-1.4
Cc1ccc(C(=O)NNC(=O)CSc2nnc(-c3ccncc3)n2-c2ccc(C)cc2)cc1	42	38	0.6	0.6	0.11
Cc1cc(C)c(S(=O)(=O)Nc2ccc[nH]c2=O)c(C)c1	-304	85*	4*	0.2	-0.49
Cc1cnc(NC(=O)C2COc3ccccc3O2)s1 (centres undefined)	18	67*	0.8	0.3	-0.68
CCN(CCNC(=O)C1CCN(S(=O)(=O)c2cccc3cccnc23)CC1)c1ccccc1	-199	32	3*	0.7	-3.1
Cc1cc(C(F)(F)F)nn1Cc1n[nH]c(=S)n1Cc1ccccc1	nt	nt	nt	nt	-0.21
Cc1cccc(CN2CCC(CNC(=O)C3CCCN(S(=O)(=O)c4cnc[nH]4)C3)CC2)c1 (centres undefined)	-1	-6	1	1.1	0.63
CCCCOc1ccc(-c2nc(=S)[nH][nH]2)cc1	16	3	0.8	1	-0.46
Cc1cccc(NC(=O)C2CCCN(S(=O)(=O)c3c(C)nn(C)c3C)C2)n1 (centres undefined)	17	-11	0.8	1.1	-3.5
COCc1cc(C)nc2sc(C(=O)N3CCCCC3)c(N)c12	20	12	0.8	0.9	1.2
COc1cc(COc2ccc3c(C)c(Cc4ccccc4)c(=O)oc3c2C)cc(OC)c1OC	66*	58*	0.3	0.4	-2.6
Cc1noc(C)c1C(=O)N1CCN(Cc2ccc3c(c2)OCO3)CC1	-6	3	1.1	1	-1.6
Cn1c(OCc2ccc3c(c2)OCO3)nc2c1c(=O)n(Cc1ccc(Cl)c(Cl)c1)c(=O)n2C	80*	36	0.2	0.6	nt
Cc1ccc(S(=O)(=O)NC(C(=O)OCC(=O)NC(=O)c2cccn2C)C(C)C)cc1 (centres undefined)	17	59*	0.8	0.4	0.021
c1ccc(-c2ccc(CN3C[C@@H]4C(c5ccccc5)C5(c6ccccc6)CC4(C5)[C@H]3c3ccccc3)cc2)cc1 (some centres undefined)	nt	nt	nt	nt	-0.51
O=[N+]([O-])c1ccc(N2CCOCC2)cc1NCc1ccccc1	33	41	0.7	0.6	-0.023
COc1ccc(OC)c(S(=O)(=O)N2CCCCCC2)c1	-12	34	1.1	0.7	0.19
O=C(Nc1ccc(N2CCOCC2)cc1)c1cccnc1	nt	nt	nt	nt	-0.74
CCOc1ccc(NC(=O)N(C2CCCCC2)C(C)c2ccncc2)cc1 (centres undefined)	68*	63*	0.3	0.4	nt
